# Data reported in PubChem BioAssay.
# Active and inactive are the calls of the source.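 The calls were made as follows, unless noted: active = z-score of at least 1.8 in each of two replicates, scored against plate mean and spread of sample wells; inactive = the rest.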
# Legend:
# [1] = viability loss with induced miR-34 in A549 – imaging, A549 dox-inducible miR-34, nuclei and caspase counts, primary screen (AID 1347080;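 active = compounds whose cell count with miR-34 switched on is under 0.7 times the count with it off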; also: test concentration not given here); conditions: A549 miR-34 inducible, Hoechst nuclei count, 48 h
# [2] = galactose survival enhancers in mitochondrial complex I cybrids – cell-based, galactose medium, ATP luminescence, primary screen (AID 1645843); conditions: complex I mutant cybrid cells, 72 h, stronger effect = higher value;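 also: positive z means more ATP and so rescue of galactose-driven cybrid death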
# [3] = stronger effect = lower value, cell number ratio, induced over uninduced
# [4] = measured here: relative caspase fold change +Dox/-Dox
# [5] = measured here: total cells with miR-34 induction, stronger effect = lower value
# [6] = measured here: total cells without miR-34 induction
Compound,"fold change [1, 3]","fold change [1, 4]","cell count [1, 5]","cell count [1, 6]",z-score [2]
COc1cc(CC(CO)C(CO)Cc2ccc(O)c(OC)c2)ccc1O (stereo not given),1.4 (inactive),0.831,8290,5940,0.405 (inactive)
CC1CN(CCCn2c3ccccc3c3ccccc32)CC(C)N1 (stereo not given),0.806 (inactive),1.22,6730,8340,-1.61 (inactive)
CC(=O)OC1CC2CCC3C(CCC4(C)C3CC([N+]3(C)CCCCC3)C4OC(C)=O)C2(C)CC1[N+]1(C)CCCCC1 (stereo not given),0.885 (inactive),2.7,8890,10000,0.825 (inactive)
CN1C2CC(OC(=O)C(CO)c3ccccc3)CC1C1OC12 (stereo not given),0.901 (inactive),2.66,9400,10400,0.87 (inactive)
COC1OC2O[C@@]3(C)CCC4C(C)CCC(C1C)[C@@]24OO3 (stereo not given in full),0.961 (inactive),0.771,9270,9650,-0.035 (inactive)
CC(C)(C)NC(=O)C1CC2CCCCC2CN1CC(O)C(Cc1ccccc1)NC(=O)C(CC(N)=O)NC(=O)c1ccc2ccccc2n1 (stereo not given),1.12 (inactive),1.27,4860,4350,-1.52 (inactive)
CCC(C)C(=O)OC1CCC=C2C=CC(C)C(CCC3CC(O)CC(=O)O3)C21 (stereo not given),0.968 (inactive),0.887,1480,1530,-0.74 (inactive)
Cc1ccsc1C(=CCCN1CCCC(C(=O)O)C1)c1sccc1C (stereo not given),0.928 (inactive),1.05,8550,9210,1.02 (inactive)
COCc1c(C(C)C)nc(C(C)C)c(C=CC(O)CC(O)CC(=O)O)c1-c1ccc(F)cc1 (stereo not given),1.06 (inactive),2.76,1210,1140,-1.86 (inactive)
CC(=O)OC1CC2CCC3C(CC[C@@]4(C)C3CC([N+]3(C)CCCCC3)C4OC(C)=O)[C@@]2(C)CC1N1CCCCC1 (stereo not given in full),0.934 (inactive),1.76,9160,9800,0.43 (inactive)
COC(=O)C[C@](O)(CCCC(C)(C)O)C(=O)OC1C(OC)=C[C@]23CCCN2CCc2cc4c(cc2C13)OCO4 (stereo not given in full),0.85 (inactive),0.957,1590,1870,-1.86 (inactive)
CC[C@]1(O)CC2CN(CCc3c([nH]c4ccccc34)[C@@](C(=O)OC)(c3cc4c(cc3OC)N(C=O)C3[C@@](O)(C(=O)OC)C(OC(C)=O)[C@]5(CC)C=CCN6CC[C@]43C65)C2)C1 (stereo not given in full),0.746 (inactive),1.38,1340,1800,-1.05 (inactive)
CC#C[C@]1(O)CCC2C3CCC4=CC(=O)CCC4=C3C(c3ccc(N(C)C)cc3)C[C@@]21C (stereo not given in full),0.84 (inactive),0.861,5600,6670,-0.035 (inactive)
C[C@]12C=CC(=O)C=C1CCC1C2C(O)C[C@@]2(C)C1CC[C@]2(O)C(=O)COC(=O)CCC(=O)O (stereo not given in full),0.962 (inactive),2.02,7550,7850,1.77 (inactive)
